In the supplement of paper PMC3545927:
The list shows a part of the results. No count for the full screen is at hand.

Biological target: furin, P09958
Experiment: furin cleavage Z-score vs untreated control; higher = more cleavage, active = 3.5 or more, inactive = 1 or less, 8 variable residues between constant flanks
Summary of the method: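 The cleavage Z-score was derived for purified furin acting on 8-mer peptides held on magnetic beads and fused to a cDNA oligonucleotide. Digests lasted 7.5, 15 or 30 min at 1:10 enzyme:substrate in 50 mM HEPES pH 7.5 with CaCl2 and NaCl. Sequencing counts of released DNA, log-transformed against furin-free reactions, were lowess-adjusted and scaled by median absolute deviation.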

furin, P09958, sequence (P09958 whole entry): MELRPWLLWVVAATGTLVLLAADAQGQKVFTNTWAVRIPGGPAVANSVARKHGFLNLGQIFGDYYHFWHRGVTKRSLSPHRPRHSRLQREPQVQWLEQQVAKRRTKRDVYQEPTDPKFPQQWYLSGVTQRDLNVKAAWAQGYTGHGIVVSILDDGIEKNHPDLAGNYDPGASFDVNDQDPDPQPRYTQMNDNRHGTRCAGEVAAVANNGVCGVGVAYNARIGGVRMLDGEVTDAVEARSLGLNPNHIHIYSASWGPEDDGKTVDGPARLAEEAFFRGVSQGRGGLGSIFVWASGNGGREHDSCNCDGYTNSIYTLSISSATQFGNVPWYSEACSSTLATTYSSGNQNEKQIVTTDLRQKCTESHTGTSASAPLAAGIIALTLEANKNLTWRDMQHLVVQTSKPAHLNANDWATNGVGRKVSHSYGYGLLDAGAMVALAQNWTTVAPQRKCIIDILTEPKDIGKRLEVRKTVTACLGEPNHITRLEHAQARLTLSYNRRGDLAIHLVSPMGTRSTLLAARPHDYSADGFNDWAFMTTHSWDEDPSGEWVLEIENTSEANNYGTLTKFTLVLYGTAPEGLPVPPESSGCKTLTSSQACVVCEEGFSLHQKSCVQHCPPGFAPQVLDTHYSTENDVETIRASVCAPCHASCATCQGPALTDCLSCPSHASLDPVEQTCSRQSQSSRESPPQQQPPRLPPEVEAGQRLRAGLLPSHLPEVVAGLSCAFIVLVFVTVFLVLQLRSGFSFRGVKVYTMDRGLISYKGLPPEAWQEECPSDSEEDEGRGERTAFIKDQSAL

Sequence | furin cleavage Z-score (7.5 min) | furin cleavage Z-score (15 min) | furin cleavage Z-score (30 min)
CAFCALARKMAGNASASA [HC621] | 0.374 (inactive) | 0.367 (inactive) | 0.832 (inactive)
CAQDVVCCSMAGNASASA [HC2122] | -0.38 (inactive) | -0.828 (inactive) | -1.79 (inactive)
CALLFNILGGAGNASASA [HC1064] | -0.771 (inactive) | -1.63 (inactive) | -1.52 (inactive)
CAERKRIKRAAGNASASA [FS-650] | 9.45 (active) | 8.85 (active) | 7.6 (active)
CAERKRECQLAGNASASA [FS-1670] | 0.036 (inactive) | 1.4 | -0.462 (inactive)
CATAHRIKRAAGNASASA [FS-383] | 9.97 (active) | 8.71 (active) | 6.96 (active)
CADLGRAKRFAGNASASA [FS-225] | 6.94 (active) | 8.17 (active) | 9.16 (active)
CARSGRGPFGAGNASASA [FS-1925] | -0.792 (inactive) | -2.29 (inactive) | -0.384 (inactive)
CAHERRMKRFAGNASASA [FS-791] | 10 (active) | 11.5 (active) | 9.74 (active)
CARSGRAKRFAGNASASA [FS-1271] | 10.1 (active) | 10.5 (active) | 11.1 (active)
CARPRRFMDLAGNASASA [FS-3163] | 0.819 (inactive) | 0.127 (inactive) | 1.71
CARSGRHVVFAGNASASA [FS-3079] | -0.951 (inactive) | 0.442 (inactive) | 1.42
CARPRRAKRFAGNASASA [FS-1069] | 9.54 (active) | 11 (active) | 9.13 (active)
CARPARLHRFAGNASASA [FS-1065] | -0.918 (inactive) | 0.964 (inactive) | 0.792 (inactive)
CAKFPGGGQIAGNASASA [HC172] | -2.08 (inactive) | 0.112 (inactive) | -2.19 (inactive)
CAELTTPCSGAGNASASA [HC1965] | -0.879 (inactive) | -0.537 (inactive) | -1 (inactive)
CAENLETTMRAGNASASA [HC760] | 0.652 (inactive) | 0.35 (inactive) | 0.0456 (inactive)
CADPERRKRFAGNASASA [FS-985] | 4.94 (active) | 7 (active) | 7.37 (active)
CATHFFSVLIAGNASASA [HC1584] | -0.934 (inactive) | -0.739 (inactive) | -0.913 (inactive)
CAVVCCSMSNAGNASASA [HC2101] | 0.58 (inactive) | 0.0609 (inactive) | 0.764 (inactive)
CAWAGWLLSPAGNASASA [HC207] | -0.479 (inactive) | 0.659 (inactive) | 1.76
CARLARSFDCAGNASASA [FS-2568] | 1.56 | 2.61 | 3.82 (active)

Sequence | furin cleavage Z-score (7.5 min) | furin cleavage Z-score (15 min) | furin cleavage Z-score (30 min)
CARLARGSPPAGNASASA [HC1255] | 0.846 (inactive) | 0.514 (inactive) | 0.935 (inactive)
CARPARALHPAGNASASA [FS-2734] | 1.19 | 3.17 | 4.44 (active)
CARLRRSSSPAGNASASA [FS-2353] | 9.29 (active) | 8.89 (active) | 6.99 (active)
CARPARVALPAGNASASA [FS-2053] | -1.54 (inactive) | -0.594 (inactive) | 1.32
CARLARALSPAGNASASA [FS-1735] | 5.51 (active) | 6.45 (active) | 6.16 (active)
CARPARGAGPAGNASASA [FS-3015] | 0.195 (inactive) | -1.12 (inactive) | -0.256 (inactive)
CATDATSILGAGNASASA [HC821] | 0.234 (inactive) | -0.686 (inactive) | -0.354 (inactive)
CARHKKSKFTAGNASASA [FS-3253] | -0.584 (inactive) | -0.415 (inactive) | -1.12 (inactive)
CASMPPLEGEAGNASASA [HC1354] | 0.264 (inactive) | -0.391 (inactive) | -0.745 (inactive)
CAGAAKAAAGAGNASASA [NG6] | -1.87 (inactive) | -1.89 (inactive) | -1.77 (inactive)
CAVVCCYMSYAGNASASA [HC117] | -0.228 (inactive) | 0.612 (inactive) | -0.215 (inactive)
CAMTGYTGDFAGNASASA [HC881] | 0.318 (inactive) | 1.08 | -0.18 (inactive)
CARLARGEDEAGNASASA [FS-2983] | -0.38 (inactive) | -0.666 (inactive) | -0.468 (inactive)
CARPARFLDSAGNASASA [FS-2051] | 0.467 (inactive) | 1.13 | 1.17
CARLRRSLKPAGNASASA [FS-1745] | 6.9 (active) | 7.63 (active) | 9.8 (active)
CAVTKRDVLDAGNASASA [FS-3144] | -0.767 (inactive) | -0.792 (inactive) | 0.507 (inactive)
CAVTKRSLSPAGNASASA [FS-2115] | 1.18 | 3.3 | 4.48 (active)
CARLRRGQCPAGNASASA [FS-1744] | -0.204 (inactive) | 1.25 | -0.396 (inactive)
CARLARNVKEAGNASASA [FS-2984] | 4.24 (active) | 6.29 (active) | 5.68 (active)
CARPARFLRHAGNASASA [FS-1401] | 7.22 (active) | 9.82 (active) | 7.94 (active)
CARLRRGGDPAGNASASA [FS-2574] | -0.102 (inactive) | 1.44 | 0.372 (inactive)
CARDRSELSPAGNASASA [HC489] | -0.384 (inactive) | 0.819 (inactive) | -0.778 (inactive)
